Screen size: about 220,000 compounds; about 830 (0.38%) were called active.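 The calls were made as follows: active = compound inhibiting the enzyme by more than half at any dose during confirmatory dose-response retesting; inconclusive = strong single-dose inhibitors picked by rank but not retested; inactive = the rest.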 Not all results are given here. Measured potencies and affinities stand elsewhere.
Target: Leucine aminopeptidase (Plasmodium falciparum (isolate 3D7)) (UniProt Q8IL11)
Assay: P. falciparum M17LAP inhibitors, primary screen, biochemical, fluorogenic H-Leu-NHMec substrate, 1536-well (AID 1619);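 also: plate controls were full reaction with DMSO carrier for no effect and no enzyme background for full effect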
Settings: recombinant M17LAP, H-Leu-NHMec fluorogenic kinetic assay; at 30 µM; active compounds read high

Leucine aminopeptidase (Plasmodium falciparum (isolate 3D7)), sequence (Q8IL11 whole entry, looked up): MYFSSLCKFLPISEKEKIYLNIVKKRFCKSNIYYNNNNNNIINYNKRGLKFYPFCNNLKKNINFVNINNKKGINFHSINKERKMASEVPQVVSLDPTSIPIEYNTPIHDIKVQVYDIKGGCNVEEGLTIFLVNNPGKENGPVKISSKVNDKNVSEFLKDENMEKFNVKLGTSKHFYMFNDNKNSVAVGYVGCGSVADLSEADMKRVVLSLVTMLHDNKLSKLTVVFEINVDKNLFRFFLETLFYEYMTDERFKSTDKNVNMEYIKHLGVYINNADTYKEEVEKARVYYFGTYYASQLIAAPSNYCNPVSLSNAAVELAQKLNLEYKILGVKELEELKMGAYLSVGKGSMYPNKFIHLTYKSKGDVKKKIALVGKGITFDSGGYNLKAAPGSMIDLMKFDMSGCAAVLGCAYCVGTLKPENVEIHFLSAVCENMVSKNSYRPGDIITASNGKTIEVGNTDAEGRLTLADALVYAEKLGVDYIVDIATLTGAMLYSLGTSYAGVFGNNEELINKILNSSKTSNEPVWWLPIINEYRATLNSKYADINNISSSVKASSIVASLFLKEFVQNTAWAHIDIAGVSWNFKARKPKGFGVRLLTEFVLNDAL

inhibition, inactive:
CCC(=O)NCc1csc(-c2cccs2)n1 -3.47%
O=C(Nc1cc(N2CCOCC2)ncn1)NC1(C(F)(F)F)Oc2ccccc2O1 5.1%
O=C(NCCN1CCOCC1)NC1(C(F)(F)F)Oc2ccc(Cl)cc2O1 (stereo not drawn) 28.4%
Cn1nc(C(F)(F)F)c(-c2ccc(F)cc2)c1NC(=O)c1cccnc1 -2.14%
COc1ccc(/C=C2\NC(=O)C(C=NCc3ccccc3)=C2O)cc1 0.26%
COc1ccc(-c2nnc(SCC(=O)NCCc3ccccc3)o2)cc1 -10.2%
Cc1cc(C)nc(SCC(=O)OCN2C(=O)c3ccccc3C2=O)n1 8.29%
CC(=O)Nc1ccc(NC(=O)CSc2ccc(C)cc2)cc1 -3.31%
CCCn1c(SCC(=O)c2ccc(CC)cc2)n[nH]c1=O 26.6%
Cc1ccc(C(=O)CSc2nc(C)cc(=O)[nH]2)cc1 9.23%
Cn1cnnc1SCC(=O)OCN1C(=O)c2ccccc2C1=O 3.47%
Cc1ccc(C(=O)CSc2nnc(C)s2)cc1 -0.76%
CCc1ccc(C(=O)CSc2nc3ccccc3c(=O)[nH]2)cc1 -2.74%
Cc1ccc(NC(=O)CSc2nnc(CCC(=O)O)c(=O)[nH]2)cc1 13.7%
CCOC(=O)C[N+](C)(C)CCOC1CC2CCC1(C)C2(C)C (stereo not drawn) 3.08%
O=C(c1cnn2c(C(F)(F)F)cc(-c3ccc4c(c3)OCO4)nc12)N1CCCCC1 6.7%
O=C(NCCC1=CCCCC1)C1CCN(C(=O)Cc2ccccc2)CC1 6.09%
O=C(CSc1n[nH]c(-c2cccs2)n1)N1CCCc2ccccc21 1.29%
Fc1ccc(CNc2nc3ccccc3n3cnnc23)cc1 -2.38%
CCOC(=O)C1CN(S(=O)(=O)c2ccccc2)CCN1S(=O)(=O)c1ccccc1 (stereo not drawn) -13.2%
CCCCCn1c(CNC(=O)COC)nc2ccccc21 -1.06%
CN(CC(=O)Nc1ccc(N2CCOCC2)cc1)CC(=O)Nc1cccc(C#N)c1 17.1%
CC(C)Oc1ccc(C(CC(=O)O)NC(=O)C(Sc2ccccc2)c2ccccc2)cc1 (stereo not drawn) 19.5%
CC(C)Oc1ccc(C(CC(=O)O)NC(=O)C2CCCCC2)cc1 (stereo not drawn) 4.14%
Cc1ccc(C(=O)CSc2n[nH]c(C)n2)cc1 46.4%
Cc1nc(SCC(=O)c2ccc(F)cc2)n[nH]1 19.2%
CC(C)(C)c1ccc(C(=O)CSc2n[nH]c(=O)[nH]c2=O)cc1 -4.96%
CC(C)(C)c1ccc(C(=O)CSc2nc3ccccc3c(=O)[nH]2)cc1 9.78%
O=C(CCC(=O)Nc1ccccc1)NNC(=O)c1ccccc1Cl -1.79%
CCCN1Cc2cccc(C(=O)Nc3ccc(C)cc3)c2C1=O -1.02%
COCCNC(=S)N1CCC(Cc2ccccc2)CC1 1.83%
CC(=O)Nc1ccc(Sc2ccccc2C(=O)O)cc1 6.89%
CCOC(=O)C1CCCN(C(=O)c2cc(Nc3ccc(OC)cc3OC)nc3ccccc23)C1 (stereo not drawn) -1.02%
O=C(NCCc1ccc(S(=O)(=O)N2CCCC2)cc1)c1cccs1 22.4%
O=C(CSc1nnc(CNC(=O)c2ccco2)o1)Nc1ccccc1 21.5%
COc1ccc2nc(N3CCCCC3)c(/C=C3\SC(=S)NC3=O)cc2c1 15.3%
O=C1NC(=S)S/C1=C\c1cc2ccccc2nc1N1CCCCC1 8.4%
O=C(CSCc1ccccc1Br)N/N=C/c1ccc(OCC(=O)N2CCCCC2)cc1 9.49%
O=C1NC2(CCCCC2)C(=O)N1/N=C/c1ccccc1Br -1.17%
CCCc1nc2ccccc2c(=O)n1/N=C/c1ccccc1O -13.5%
CCCc1nc2ccccc2c(=O)n1/N=C/c1ccc(O)cc1 -6.52%
Cc1ccc(-c2cccc(NC(=O)C3C(C(=O)O)[C@@H]4C=C[C@H]3C4)c2)o1 (stereo partly drawn) 22.7%
Cc1ccc(-c2ccc(NC(=O)C3C4C=CC(C4)C3C(=O)O)cc2)o1 (stereo not drawn) 51.5%
CCOC(=O)C/C(C)=N/NC(=O)C1CC1(c1ccccc1)c1ccccc1 (stereo not drawn) -7.82%
Cc1cc(NC(=O)c2ccc(NC(=O)C3CC3)cc2)no1 -1.13%
COc1ccc(Br)cc1CN(C)C(C)C(=O)Nc1cccc(C(C)=O)c1 (stereo not drawn) -4.69%
CC1CCc2nn(CC(=O)Nc3ccc(F)cc3F)cc2C1 (stereo not drawn) 6.54%
Cc1ccc(NC(=O)Cn2cc3c(n2)CCC(C)C3)cc1 (stereo not drawn) -7.43%
CC1CCN(S(=O)(=O)c2ccc3ncn(CC(=O)N(C)Cc4ccccc4)c(=O)c3c2)CC1 3.66%
COc1ccc(N2C(=O)CCC(C(=O)N3CCCCCC3)C2c2ccc(OC)c(OC)c2)cc1 (stereo not drawn) -1.54%
CCCCC(CC)C(=O)NCC(C)NC(=O)C(CC)CCCC (stereo not drawn) 2.99%
CCOc1ccc(C(=O)NCC(=O)OCC(=O)Nc2ccccc2OCC)cc1 0.01%
CC(OC(=O)Cc1coc2ccc3ccccc3c12)C(=O)Nc1ncc(Cl)cc1Cl (stereo not drawn) 5.82%
Cn1c(=O)[nH]c(=O)c2c1nc(NC1CCCCC1)n2CC(=O)NC1CCCCC1 10.2%
COc1ccc(C)cc1NC(=O)CC1COc2ccccc2O1 (stereo not drawn) 4.49%
COc1ccc(NC(=O)CCC2COc3ccccc3O2)c(OC)c1 (stereo not drawn) 11.9%
COc1cccc(NC(=O)CC2COc3ccccc3O2)c1 (stereo not drawn) 7.49%
COc1cc(OC)c(OC)cc1NC(=O)CC1COc2ccccc2O1 (stereo not drawn) -17.5%
FC(F)(F)c1ccccc1NC(=S)N1CCN(c2ccccn2)CC1 1.6%
Oc1cc(Cc2ccccc2)cnc1CN1CCOCC1 -3.17%
CCCCCOP(=O)(c1ccccc1)c1ccccc1 -7.38%
CCc1ccc(-n2c(SCC(=O)N3Cc4ccccc4CC3C(=O)O)nnc2-c2ccncc2)cc1 (stereo not drawn) -6.38%
CC(c1ccon1)N(C)Cc1c(C(=O)N(C)Cc2ccccc2)nc2ccccn12 (stereo not drawn) 11.8%
Cc1cc(C(=O)CSc2cccc[n+]2[O-])c(C)n1-c1ccc(Br)cc1 1.39%
CCN1c2ccccc2-c2nc3ccccc3n2C1c1cccnc1 (stereo not drawn) -45%
O=C(COC(=O)CCC(=O)c1ccc(Cl)cc1)NC1CC1 10.9%
O=C(c1ccccc1Cl)N1CCn2c1nc1ccccc12 24.5%
CCOCCCn1c(SCC(=O)Nc2cc(C(C)(C)C)nn2-c2ccccc2)nc2ccccc2c1=O -8.18%
O=C(O)c1cccc(N2C(=O)/C(=C/c3ccc([N+](=O)[O-])cc3)C=C2c2ccccc2)c1 31.6%
O=C1/C(=C/c2ccc([N+](=O)[O-])cc2)C=C(c2ccccc2)N1c1ccccc1 1.75%
CCOC(=O)CC(=O)CSc1nc(C)cc(C)c1C#N -4.47%
COc1cc(NC(=O)c2cccc(C)c2)c(OC)cc1NC(=O)CN1CCOCC1 14.9%
CN1C(=O)S/C(=C\c2ccccc2OCc2ccc(C(=O)O)cc2)C1=O 5.62%
Cc1ccccc1/C=C1\SC(=S)N(/N=C/c2cc([N+](=O)[O-])ccc2O)C1=O 15.5%
O=C(O)COc1ccccc1/C=C1\SC(=S)N(c2cccnc2)C1=O 10.2%
O=C(O)COc1ccccc1/C=C1\SC(=Nc2ccc(F)cc2)N(c2ccc(F)cc2)C1=O 2.19%
Cc1cccc(C2c3[nH]c4ccccc4c3CCN2C(=O)c2cn(C)c3ccccc3c2=O)n1 (stereo not drawn) 8.5%
COCCCNC(=S)N/N=C/c1ccccc1O 19.4%
O=C(O)CCCC(=O)Nc1cccc(C(F)(F)F)c1 24.8%
CCc1nnc(SCC(=O)Nc2ccccc2)nc1CC 21.8%
O=C(CSC1=NCCN1)Nc1cccc(C(F)(F)F)c1 -6.47%
CNCC(=O)Nc1ccc(Cl)c(C(F)(F)F)c1 -1.94%
Cc1cc(C)nc(SCc2nnc(SCC(=O)Nc3ccc(Cl)c(C(F)(F)F)c3)o2)n1 10.2%
CCc1ccc(NC(=O)CSc2nnc(CC)c(CC)n2)cc1 29.2%
Cc1cc(C)nc(/N=C(\NC(=O)C(C)(C)C)Nc2ccc(F)cc2)n1 12.7%
CN(C)CCNC(=S)Nc1ccc(-c2nc3ccccc3[nH]2)cc1 18.8%
COc1ccc(-c2csc3nc(C)nc(N4CCN(c5ccc(C(C)=O)cc5)CC4)c23)cc1OC -3.5%
COCCSc1ccccc1C(=O)N1CCCC(C)C1 (stereo not drawn) -3.2%
CC(C)(C)C(=O)Nc1cccc(-c2ncon2)c1 1.81%
NS(=O)(=O)c1ccc(NC(=O)Cn2ncc3c2-c2ccccc2OC3)cc1 -1.22%
COc1ccc(OC)c(CNC(=O)Cc2c(C(=O)O)[nH]c3ccccc23)c1 28.4%
COc1cccc(CNC(=O)Cc2c(C(=O)O)[nH]c3ccccc23)c1 8.02%
Cc1ccc(NC(=O)C(=O)NCC2CCCO2)cc1C (stereo not drawn) -1.64%
COc1ccc(S(=O)(=O)Nc2nncs2)cc1 54.3%
COCc1nnc(NS(=O)(=O)c2ccc(C)cc2)s1 4.91%
Cc1cc(C)c(C#N)c(SCC(=O)Nc2ccccc2C)n1 -11.6%
Cc1ccc(C)c(NC(=O)CSc2nc(C)cc(C)c2C#N)c1 11.2%
Cc1cc(C)c(C#N)c(SCC(=O)Nc2ccccc2C(N)=O)n1 -14.1%
COCc1cc(C)nc(SCC(=O)Nc2ccccc2C)c1C#N -1.72%
Cc1cc(C)c(C#N)c(SCC(=O)Nc2ccc3c(c2)OCO3)n1 2.63%
Cc1ccccc1NC(=O)CSc1nc(N)c(C#N)cc1C#N -1.94%
Cc1nc(SCC(=O)Nc2ccc(F)cc2)c(C#N)c(C)c1CC(=O)c1ccc(Br)cc1 -7.6%
COc1ccc(-c2cc(C(F)(F)F)c(C#N)c(SCC(=O)Nc3ccccc3C#N)n2)cc1 -5.46%
